Results filed as inconclusive are left out. Activity calls are given as the source filed them. Calls come from the whole dose curve; as a rule, active = well fitted inhibition curve with a large enough effect in the polarisation, with a control signal flat (not every such curve was filed as active); inconclusive = small, poorly fitted or top-dose-only effect, or effect the other way, or a change in a side signal; inactive = no such curve, though single readings can be large or run the other way; the % refers to the polarisation.
These molecules were tested against Menin (Homo sapiens) (UniProt O00255) (assay: Confirmation of Inhibitors Targeting the Menin-MLL Interaction in MLL Related Leukemias: Competition With Fluorescein Labeled MLL-derived Peptide). Details: Fluorescence polarization, fluorescein-MLL peptide displacement from menin; series mostly up to 100 µM.
Chain of Menin (Homo sapiens) (O00255 whole entry, looked up): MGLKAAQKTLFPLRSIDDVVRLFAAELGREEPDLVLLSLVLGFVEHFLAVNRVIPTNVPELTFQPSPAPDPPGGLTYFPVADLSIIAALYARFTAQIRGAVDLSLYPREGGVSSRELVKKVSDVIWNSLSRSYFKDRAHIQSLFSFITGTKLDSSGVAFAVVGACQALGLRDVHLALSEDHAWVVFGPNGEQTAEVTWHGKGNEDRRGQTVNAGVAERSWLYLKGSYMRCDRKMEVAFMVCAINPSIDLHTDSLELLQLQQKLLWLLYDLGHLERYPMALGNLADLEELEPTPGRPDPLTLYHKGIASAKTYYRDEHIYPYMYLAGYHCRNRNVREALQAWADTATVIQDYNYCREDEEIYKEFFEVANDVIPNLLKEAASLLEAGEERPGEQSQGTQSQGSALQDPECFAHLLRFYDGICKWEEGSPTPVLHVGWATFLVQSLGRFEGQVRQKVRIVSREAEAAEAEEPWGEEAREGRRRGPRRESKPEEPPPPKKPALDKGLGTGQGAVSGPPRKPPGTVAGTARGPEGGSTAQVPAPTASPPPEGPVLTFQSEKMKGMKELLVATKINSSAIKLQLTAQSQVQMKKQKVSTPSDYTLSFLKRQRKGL

outcome, inactive:
O=C1NC(=S)N/C1=C/c1ccc2ccccc2c1
Cc1cc2cc(C(c3nnnn3CC3CCCO3)N3CCCc4ccccc43)c(=O)[nH]c2cc1C (stereo not drawn)
CCC(=O)NC(=S)Nc1ccc(-c2nc3ccc(C)cc3s2)cc1
COc1ccccc1C(=O)Nc1ccccc1SC(=O)c1ccccc1OC
COc1ccc(S(=O)(=O)Nc2cc(SCC(=O)O)c(O)c3ccccc23)cc1
COC(=O)c1cc(CNC(=O)CCCSc2ccccc2)ccc1OC
c1ccc(-c2ccc(-c3csnn3)cc2)cc1
CN1CCN(CC(=O)Nc2ccc(S(=O)(=O)N(C)C)cc2)CC1
CN(CCOc1ccc(Cl)cc1)CC(O)c1ccccc1 (stereo not drawn)
CCCN(CCC)CCCNC(=O)c1cc2c(=O)[nH]c3ccccc3c2s1
COc1ccc(CN2CCC(Cc3ccccc3)CC2)c(C)c1C
COc1ccc(C2=C(CN(C)C)C(c3ccccc3)c3ccccc3O2)cc1 (stereo not drawn)
Cc1ccc(C)n1-c1ccc(N(C)C)cc1
COc1ccc(NC2=C(NCCO)C(=O)c3ccccc3C2=O)cc1
O=C(CC(=O)c1ccccc1)Nc1cc(C(F)(F)F)ccc1Cl
COc1ccc(NC(=O)N2CC[C@@]3(CCCN(C(=O)c4csnn4)C3)C2)cc1
CC(=O)c1cccc(NS(=O)(=O)c2ccc(N/C=C\C(=O)c3ccc(F)cc3)cc2)c1
COc1ccccc1/C=C/C(=O)NC(=S)Nc1ccc(S(=O)(=O)N(C)c2ccccc2)cc1
COCCn1c(C)c(C)c2c(NCCc3ccccc3)ncnc21
Cc1ccc(S(=O)(=O)c2cc(OC(=O)c3ccco3)ccc2OC(=O)c2ccco2)cc1
O=C(/C=C/c1ccccc1)NC(NC(=S)Nc1cc(Cl)ccc1Cl)C(Cl)(Cl)Cl (stereo not drawn)
Cn1c(=O)[nH]c(=O)c2c1nc(Br)n2CCSc1nc2ccccc2o1
CCOc1ccccc1N(CC(=O)Nc1ccccc1C(=O)N1CCCC1)S(C)(=O)=O
Cc1ccc(-c2cc(C(=O)Nc3cc(C)ccc3O)no2)cc1
CN1CCN(CC(=O)c2ccccc2F)CC1
CC(=O)O[C@H]1CSC[C@H]1NC(=O)c1ccccc1
CCN1CCN(CC(=O)Nc2ccc(C(C)=O)cc2)CC1
O=C(CSc1nnc(-c2c[nH]c3ccccc23)o1)N1c2ccccc2CCc2ccccc21
O=C(CSc1nc(O)cc(=O)n1-c1ccccc1)c1ccc(Br)cc1
C/C(=N\NC(=O)c1nnn(-c2nonc2N)c1C)c1ccc(-c2ccccc2)cc1
COc1cc(NC(=O)c2cccnc2)c(OC)cc1NC(=O)c1ccc(Br)cc1
Cc1ccc(/C=C2\SC(=S)N(CC(=O)Nc3ncc(Cc4ccccc4Cl)s3)C2=O)cc1
O=C(CSc1nnnn1-c1ccc(O)cc1)N1N=C(c2ccc3ccccc3c2)CC1c1ccccc1 (stereo not drawn)

Source: PubChem BioAssay AID2783 (National Center for Advancing Translational Sciences (NCATS), 2010)
